Assay outcomes from PubChem BioAssay.
Cycloheximide cs – counter-screen for Shiga toxin inhibitors: cycloheximide protein synthesis inhibition; cell reporter, cycloheximide protein synthesis inhibition counterscreen; max response, %; 12% of 300,000 active; in the data active means max response mostly above about 13%, no sharp cut-off; inactive means mostly below about 14%; further: read at 38.3 µM for the half of the compounds with a filed dose; 0% is about no effect
TbPYK inhibitor – inhibitors of Trypanosoma brucei pyruvate kinase | Q57TT1 | TbPYK enzyme, Kinase-Glo Plus ATP luminescence, 45 min | Potency, µM (series often up to 76.8 µM), inactives show at the highest dose activity, negative = inhibition, actives largely listed as inhibitors | 0.12% of 410,000 active | AID 624173; further: potency means the concentration at half of the fitted maximal effect; on the % scale 0 is the no-effect control and ±100 the full control effect; nearly all actives have a fitted effect of over 50% in size
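Screened from lowest to highest concentration, compounds were pinned into TbPYK/substrate mixtures, and ADP (130 uM final) was added. Plates sat at room temperature for 45 min prior to Kinase-Glo Plus detection by luminescence.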
Shiga inhibitor – Shiga toxin inhibition. Vero cells, Shiga toxin protein synthesis inhibition reporter. inhibition, % at 38.7 µM. 9.2% of 290,000 active. AID 2315; in the data active means inhibition mostly above about 28%, no sharp cut-off; inactive means mostly below about 43%; further: 0% is about no effect
FBPA Giardia inh – inhibitors of Giardia lamblia fructose-1,6-bisphosphate aldolase; A8B2U2; purified Giardia FBPA; Potency, µM (titrated, usually from 59.6 µM), inactives show at the top dose activity, negative = inhibition, most hits filed as inhibitors; 0.71% of 290,000 active; further: potency means the concentration at half of the fitted maximal effect; on the % scale 0 is the no-effect control and ±100 the full control effect; nearly all actives have a fitted effect of over 55% in size
Target sequence (A8B2U2 whole entry, looked up): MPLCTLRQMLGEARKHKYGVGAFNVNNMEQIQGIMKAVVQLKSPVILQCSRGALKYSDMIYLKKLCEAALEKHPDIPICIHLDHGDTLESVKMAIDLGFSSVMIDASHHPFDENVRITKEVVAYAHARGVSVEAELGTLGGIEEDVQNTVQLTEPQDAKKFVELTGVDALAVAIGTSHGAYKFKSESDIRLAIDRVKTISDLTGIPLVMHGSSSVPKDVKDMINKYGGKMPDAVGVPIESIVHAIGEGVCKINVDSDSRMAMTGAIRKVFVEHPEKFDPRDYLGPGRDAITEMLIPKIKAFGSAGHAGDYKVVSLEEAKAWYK
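Giardia FBPA (40 nM reagent) was preincubated 10 min at RT with compound (up to 57.5 uM final), then substrate plus GAPDH/TPI/NAD/arsenate coupling system with diaphorase/resazurin was added; resorufin fluorescence (525/598 nm) was read after 20 min.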
LmPK inh – blocks Leishmania mexicana pyruvate kinase activity | Q27686 | purified LmPK, Kinase-Glo ATP luminescence, 1 h | Potency, µM (doses to about 57.5 µM), without a hit: top-dose activity change, negative = inhibition, actives largely listed as inhibitors | 0.37% of 290,000 active; further: potency means the concentration at half of the fitted maximal effect; on the % scale 0 is the no-effect control and ±100 the full control effect
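Kinase-Glo luminescence read after 1 h RT reaction of 0.1 nM LmPK with 0.5 mM PEP and 0.1 mM ADP. Activity scaled between uninhibited and enzyme-free controls.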
RE007 growth inh – less growth of the S. pombe RE007 Vpr strain | S. pombe RE007 Vpr strain, BacTiter-Glo ATP luminescence, 24 h | Potency, µM (highest dose often 92.2 µM), inactives show top-dose activity change, negative = less growth, hits mostly inhibitors | 0.21% of 360,000 active; active means well fitted falling curve with a large enough effect; inconclusive means small, poorly fitted or top-dose-only effect; inactive means no such curve, though single readings can be large or run the other way; further: potency means the concentration at half of the fitted maximal effect; on the % scale 0 is the no-effect control and ±100 the full control effect; nearly all actives have a fitted effect of over 50% in size
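Fission yeast RE007 carrying one integrated HIV-1 vpr copy, seeded at OD 0.01 in PMG+AL medium with 23 nL pinned compound. Grown 24 h at 30 degrees; viability read by BacTiter-Glo luminescence after 5 min.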
Numbers without * were called inactive; ? = inconclusive; / = not tested or not shown. Many of the other results were omitted from the sample, so hits are more common in it than they were. Unless noted, the call rests on the fitted dose curve; in most records, active means well fitted curve in the direction sought with a large enough effect; inconclusive means small, poorly fitted or top-dose-only effect, or another doubt; inactive means no such curve, though single readings can be large; an effect the other way counts as inactive or inconclusive.

SMILES | Cycloheximide cs | TbPYK inhibitor | Shiga inhibitor | FBPA Giardia inh | LmPK inh | RE007 growth inh
O=C(Nc1ccc(Cl)cc1)C(c1ccccc1)N(CCO)CCO (configuration not stated) | 3 | 4% | 13 | -2% | 2% | 4%
COc1ccccc1-c1nc(-c2ccccn2)no1 | 14 | ? | -5 | 1% | 4.5µM* | ?
CC1(C)CC(c2nc(-c3ccc(Cl)cc3)cs2)CCS1 (configuration not stated) | 10 | 0% | -7 | 0% | 1% | -18%
CCCNC(=O)C(=O)NCCC1=CCCCC1 | 15 | 4% | 15 | 4% | -6% | -1%
CC(C)c1ccc(O)c(NC(=S)NC(=O)c2ccc3c(c2)OCO3)c1 | 53* | -17% | 99* | / | 1% | -11%
O=C(NCCc1ccc(F)cc1)C(=O)NCC(c1cccs1)S(=O)(=O)c1ccc(F)cc1 (configuration not stated) | / | -4% | / | / | / | /
COC(=O)c1cc2occc2n1CC(=O)Nc1ccc(N(C)C)cc1 | / | -11% | / | / | / | /
Cc1ccc2nc(COc3ccc(Cl)cc3)cc(=O)n2c1 | 41* | -2% | 98* | 4% | -8% | 3%
O=C(Nc1ccc2c(c1)OCCO2)C1CCN(C(=O)c2ccc(F)cc2)CC1 | 31* | 0% | 109* | -5% | 0% | 3%
CN(C)CCn1c(SCc2ccccc2C#N)nc2c(sc3ccccc32)c1=O | 11 | 0% | 38 | -8% | -1% | -17%
CCOc1ccc(C2C(=O)N(C3CCCCC3)CC(=O)N2C2CCCC2)cc1OC (configuration not stated) | / | -7% | / | / | / | /
Cc1ccc(C)c(-n2c3nc(=O)n(C)c(=O)c-3cc3ccccc32)c1 | -2 | 0% | -9 | 6% | 7% | 10%
Cc1cccc(Nc2nc(-c3ccccc3)c(C(=O)Nc3cccnc3)s2)c1 | 33* | -17% | 48* | -12% | 5% | -3%
COc1ccc(NC(=O)Nc2cc3oc4ccccc4c3cc2OC)cc1 | 10 | 3% | -18 | 0% | 0% | 0%
Cc1noc2ncnc(Sc3ccc(Br)cc3)c12 | -2 | 5% | 4 | 0% | -1% | ?
CC1CCN(C(=O)c2cc3c(ccc4ccccc43)o2)CC1 | 20* | 1% | 77* | / | -12% | -7%
Clc1ccc(-n2cnnn2)cc1 | -4 | 8% | -15 | 6% | 6% | 9%
O=C(NCC12CC3CC(CC(C3)C1)C2)c1cc2nc(-c3ccc(F)cc3)cc(C(F)(F)F)n2n1 | / | -10% | / | / | / | /
C=CCOc1ccc(/C(O)=C2/C(=O)C(=O)N(CCCn3ccnc3)C2c2ccco2)cc1 (configuration not stated) | 32* | 3% | 65* | -20% | -1% | 11%
CCc1cc2c(=O)n(C(C)C(=O)OC3CCCCC3)cnc2s1 (configuration not stated) | 41* | -9% | 37* | 3% | -12% | 18%
O=C(N/N=C/c1c[nH]c2ccccc12)c1cccc(O)c1 | 26* | 2% | 70* | 0% | 1% | -3%
Cc1cc(C(=O)Nc2ccc(F)c(Cl)c2)on1 | 19* | -2% | 6 | 6% | -3% | 1%
COc1cc(C(=O)Oc2ccc3c(c2)OCC3=O)cc(OC)c1OC | -2 | -4% | -12 | 5% | -5% | 6%
O=C(Cn1nc(C(=O)O)c2ccccc2c1=O)Nc1ccc(Cl)c(S(=O)(=O)N2CCOCC2)c1 | / | -12% | / | / | / | -2%
O=C(CCNC(=O)c1ccc(Br)cc1)NCC1COc2ccccc2O1 (configuration not stated) | 23* | 0% | 71* | -1% | 5% | 21%
SMILES | Cycloheximide cs | TbPYK inhibitor | Shiga inhibitor | FBPA Giardia inh | LmPK inh | RE007 growth inh
O=C(NCc1ccco1)Nc1ccc(Br)cc1Cl | 48* | 9% | 87* | 0% | 3% | 1%
NC(=O)c1ccccc1NC(=O)Nc1ccc(F)c(Cl)c1 | 42* | -3% | 56* | 0% | -12% | -1%
Cc1cc(NC(=O)CSc2nnc(Nc3ccccc3C)s2)no1 | -3 | -3% | -3 | -2% | 1% | -12%
O=C1CCCC2=C1C(c1ccc(O)c(O)c1)c1c(ccc3ncccc13)N2 (configuration not stated) | 19 | 18µM* | 17 | 6.3µM* | 3% | -2%
COC(=O)CCC(=O)Nc1ccc(N=Nc2ccccc2)cc1 | 39* | 2% | 64* | -6% | 14% | 30%
N#Cc1nc(COc2cccc(Cl)c2)oc1NCCc1ccccc1 | / | -5% | / | / | / | /
O=C(CCC1CCCC1)Nc1ccc(Br)cn1 | 18* | 3% | 89* | 2% | -3% | -1%
COC(=O)c1ccccc1NC(=O)c1cc2sccc2n1C | 1 | -8% | 6 | 0% | -3% | 5%
CCCCNC(=S)NNC(=O)c1cc(-c2ccncc2)nc2ccccc12 | 19* | 17% | 24 | / | 7% | 9%
CCN1CCN(Cc2ccc(NC(=O)Nc3cccs3)cc2)CC1 | 41* | -3% | 40* | -2% | -2% | -11%
c1ccc2c(c1)cnc1ccccc12 | 24* | 0% | 29 | -2% | 0% | 5%
NC(=O)N/N=C/c1ccc(-c2cccc(C(F)(F)F)c2)o1 | 48 | 0% | 38* | 0% | -8% | -2%
COc1cc(OC)cc(C(=O)O/N=C(\N)c2ccncc2)c1 | 5 | -13% | 26 | 6% | -1% | -10%
CCCOc1ccc(N2C(=O)CC(N3CCCC(C(=O)N4CCCC4)C3)C2=O)cc1 (configuration not stated) | -3 | -12% | -2 | 6% | 2% | 18µM*
COc1ccccc1CNC(=O)COC(=O)C1CC1 | / | 24% | / | / | / | 1%
CC1(C)OC(=O)C(=CNn2cnc3ccccc3c2=O)C(=O)O1 | 32* | -8% | 29 | -12% | -3% | 0%
CCCc1cc(=O)n2nc(N3CCC(C(=O)NCc4ccc(C)o4)CC3)sc2n1 | 6 | 3% | 14 | / | -10% | 0%
CCC(CC)C(=O)Nc1cc(NC(=O)C(CC)CC)cc(C(=O)O)c1 | -1 | 2% | -3 | 7% | 2% | 0%
NC(=O)c1cc([N+](=O)[O-])ccc1NCCN1C(=O)c2ccccc2C1=O | 23* | / | 65* | 0% | 0% | /
CCN1C(=O)/C(=C2/Sc3ccccc3N2CC)S/C1=N\c1ncn[nH]1 | -3 | -2% | -9 | 2% | 1% | 1%
OCC1OC(n2cnc3c(=S)nc[nH]c32)CC1O (configuration not stated) | / | -26% | / | / | / | 2%
CC1(C)CC(NC(=O)c2cccc(S(=O)(=O)N(Cc3ccccc3)c3ccccc3)c2)CC(C)(C)N1 | / | 3% | / | / | / | 29%
COc1ccccc1-c1ccc(NC2CCCC2)nn1 | 24* | -6% | 55* | -4% | -16% | -11%
CC(=O)N1c2ccc(S(=O)(=O)N3CCCCCC3)cc2CC1C(=O)NCc1ccccc1F (configuration not stated) | / | -1% | / | / | / | /
COc1cc(CN2CCc3ccccc3C2)ccc1O | 30* | -6% | 54* | ? | -1% | -2%
